Screening results as filed in PubChem.
Only some compounds are listed: those with a hit (about 1.5% of all), similar ones and a draw of the others.
a7 integrin act – activators of alpha7 integrin expression for muscular dystrophy; alpha7betagal myoblasts, beta-gal FDG fluorescence, 48 h; Potency, µM (titrated, usually from 38.3 µM), hits mostly activators; actives 0.064% (n = 350,000); further: nearly all actives have a fitted effect of over 60% in size
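Alpha7betagal+/- myoblasts (passage 13) were plated 16-24 hr, then exposed to compounds (1:260 dilution of DMSO stock) for 48 hours at 37C. After MPER lysis, β-galactosidase reporter activity was read as FDG fluorescence (ex 480/em 540) after 30 minutes.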
uPA generation – blocks generation of uPA at the cell surface. actives 0.31% (n = 330,000). Potency, µM (titrated, usually from 38.3 µM), actives largely listed as inhibitors. AID 540303. cell surface uPA generation assay, qHTS; active means well fitted inhibition curve with a large enough effect; inconclusive means small, poorly fitted or top-dose-only effect; inactive means no such curve, though single readings can be large or run the other way; tested in mouse RAW 264.7 cells; further: nearly all actives have a fitted effect of over 55% in size
12-LOX inh – inhibitors of human 12S-lipoxygenase ALOX12; purified 12hLO, xylenol orange hydroperoxide absorbance; Potency, µM (doses to about 108 µM), usual class: inhibitors; actives 1.1% (n = 580,000); P18054
Target sequence (P18054 whole entry, looked up): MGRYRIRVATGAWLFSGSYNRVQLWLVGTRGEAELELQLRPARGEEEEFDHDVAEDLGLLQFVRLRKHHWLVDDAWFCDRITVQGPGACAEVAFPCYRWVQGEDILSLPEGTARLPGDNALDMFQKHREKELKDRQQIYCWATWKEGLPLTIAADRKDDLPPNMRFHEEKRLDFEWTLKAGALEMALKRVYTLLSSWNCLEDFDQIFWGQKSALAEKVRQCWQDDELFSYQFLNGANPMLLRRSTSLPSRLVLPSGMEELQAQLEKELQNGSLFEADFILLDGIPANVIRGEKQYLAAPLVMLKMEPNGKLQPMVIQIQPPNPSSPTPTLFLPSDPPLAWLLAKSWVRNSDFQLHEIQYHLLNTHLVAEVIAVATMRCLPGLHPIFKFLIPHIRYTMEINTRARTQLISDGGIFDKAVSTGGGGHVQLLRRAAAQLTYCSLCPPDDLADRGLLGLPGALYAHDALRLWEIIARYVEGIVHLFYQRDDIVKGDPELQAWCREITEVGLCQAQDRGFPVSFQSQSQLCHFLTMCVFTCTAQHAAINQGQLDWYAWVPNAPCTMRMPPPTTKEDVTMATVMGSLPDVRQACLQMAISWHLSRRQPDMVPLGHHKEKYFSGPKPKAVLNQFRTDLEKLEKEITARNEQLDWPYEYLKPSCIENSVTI
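Purified human 12hLO at 150 nM in 25 mM Hepes, 0.01% Triton X-100, pH 7.0, preincubated 15 min at room temperature with compound. Reaction started with 40 uM arachidonic acid, 30 min at room temperature. Hydroperoxide measured by Fe-xylenol orange, 573/405 nm absorbance ratio.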
Nrf2 activator – Nrf2 pathway activation. AREc32 ARE-luciferase reporter (MCF7-derived line), luminescence, 24 h. actives 0.31% (n = 410,000). AID 624171. Potency, µM (titrated, usually from 46.1 µM), actives largely listed as activators; further: nearly all actives have a fitted effect of over 65% in size
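Reporter line AREc32 (ARE-Fluc), seeded overnight in OPTI-MEM with 5% FBS; compound pin-transferred, 24 hr at 37 deg C, 5% CO2; luminescent read-out.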
IL2 activator – activators of IL-2; actives 0.065% (n = 360,000); activation, % (series mostly up to about 46 µM); AID 652025; IL-2 activation reporter assay, cell-based qHTS; stimulated with anti-CD3/CD4/CD28 beads; in transgenic mouse T cells; in the data active means activation above about 50%; inconclusive means mostly about 30% to 49%
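Unstimulated transgenic mouse T cells, 750 per well, received compound and, after 60 minutes, anti-CD3/anti-CD4 bead plus anti-CD28 stimulation. EGFP and DsRed were quantified after 18 hours.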
A number is an active result; n = inactive; u = inconclusive; x = no result given; ! = a repeat was not active; [ ] = another dose, or the depositor's remark. Unless noted, the call rests on the fitted dose curve; in most records, active means well fitted curve in the direction sought with a large enough effect; inconclusive means small, poorly fitted or top-dose-only effect, or another doubt; inactive means no such curve, though single readings can be large; an effect the other way counts as inactive or inconclusive.

SMILES	a7 integrin act	uPA generation	12-LOX inh	Nrf2 activator	IL2 activator
CC1=C(C(=O)O)N2C(=O)[C@@H](NC(=O)[C@H](N)C3=CCC=CC3)[C@@H]2SC1	x	x	n	x	x
COc1ccc(C(=O)Nc2ccc(CCc3nc4ccc(C)cc4[nH]3)cc2)c(OC)c1	x	x	n	x	x
CCN(CC)CCCNC(=O)c1cc(Nc2ccc(OC)cc2)nc2ccccc12	n	n	n	n	n
O=C(NCC1OCCc2ccccc21)c1ccc(Cl)cc1 (configuration not stated)	x	x	n	x	x
C[C@H]1[C@@H]2[C@@H](O)C([C@H](C)C(=O)NCCN3CCOCC3)CC[C@@]2(C)CC[C@@H]1NC(=O)c1cncnc1 (some centres not stated)	x	x	n	x	x
S=c1[nH]nc(-c2ccccc2)n1C1C=CCCC1 (configuration not stated)	n	n	45µM	n	n
Cc1cc(C(=O)Nc2nnc(C(F)(F)F)s2)cs1	n	n	n	8.9µM	n
CCc1cccc(C)c1NC(=O)c1cccc(C(=O)Nc2c(C)cccc2CC)c1	x	x	n	n	x
C[C@@H](NS(=O)(=O)c1ccc(Cl)cc1)c1onc(-c2ccc(F)cc2)c1C(=O)O	x	x	n	x	x
Fc1ccc2c(c1)/C(=N/Nc1ccccn1)CCS2	n	n	n	11.2µM	n
c1ccc(Oc2nccn3c(-c4ccc(CNCc5ccn[nH]5)cc4)cnc23)cc1	x	x	n	x	x
COc1ccc(C2NC(=S)NC3=C2CCc2ccccc23)cc1 (configuration not stated)	x	x	40µM	x	x
O=C(NC1CCCCC1)N1CCC(c2nnc3n2CCNC3)CC1	x	x	12.6µM	x	x
COc1ccc(C(=O)COC(=O)CN2CC(=O)Oc3ccccc32)cc1Br	n	n	n	14µM	n
COc1ccc(N2CCCC2)c(NC(=O)c2ccc([N+](=O)[O-])o2)c1	7.94µM	x	n	u	n
COc1ccccc1NCC(=O)c1ccc(C)c(C)c1	u	n	16µM	n[9.22 µM]	n
COc1ccc(C(=O)COC(=O)C2CC3CCCC(C2)C3=O)cc1Br (configuration not stated)	n	n	n	n	n
N#Cc1c(-c2ccncc2)c2c([nH]c1=S)CCCC2	n	n	20µM	n	n
COCc1nc(CCNC(=O)NCCc2ccccc2)no1	x	x	n	x	x
Cc1cnc(C(=O)N2CCC(c3noc(-c4cccnc4)n3)C2)cn1 (configuration not stated)	x	x	n	x	x
Nc1cccc2c1C(=O)NC2	x	x	n	x	x
O=C(Nc1cccc(-c2nnc3n2CCCC3)c1)c1ccoc1	x	x	n	x	x
Cc1cc(C)c2c(CN3CCC(C)CC3)cc(=O)oc2c1	n	n	45µM	n	n
CNC(=O)Cc1ccc(NC(=O)C2CCCC2)cc1	x	x	n	x	x
c1ccc(CCNc2nc(-c3c[nH]c4ccccc34)cs2)cc1	x	x	45µM	x	x
SMILES	a7 integrin act	uPA generation	12-LOX inh	Nrf2 activator	IL2 activator
COc1cccc(Nc2nc(-c3ccc(CNC(C)=O)cc3)cs2)c1	x	x	16µM	x	x
O=C(/C=C/c1ccc(-c2ccccc2[N+](=O)[O-])o1)c1ccc(F)cc1	n	u	n	u	n
COc1cccc(NC(=O)NC[C@H]2O[C@@H](CO)[C@@H](O)[C@H]2N2CCN(c3ccccc3OC)CC2)c1	x	x	17.8µM	x	x
Cc1csc(NC(=O)c2cc(-c3ccco3)nc3ccccc23)n1	n	n	25µM	4µM	n
O=[N+]([O-])c1ccccc1S(=O)(=O)N/C(=N/S(=O)(=O)c1ccccc1)c1ccccc1	n	n	n	n	n
O=C(/C=C/c1ccc(-c2ccccc2Br)o1)c1ccccc1	x	x	n	x	x
COCCN1C(=O)[C@H]2CN(Cc3ccc(C)cc3)C[C@H]2C1=O	x	x	n	x	x
CCOC(=O)c1cc(S(=O)(=O)Nc2ccc3c(c2)OCCO3)[nH]n1	x	x	11.2µM	x	x
Cc1cc(O)c2c(C)c(CC(=O)NCCN3CCOCC3)c(=O)oc2c1	x	x	n	x	x
Cc1nc2cc(NC(=O)CC3(C(=O)O)CCCC3)ccc2o1	x	x	n	x	x
O=C(CNc1cc(S(=O)(=O)N2CCCCC2)ccc1N1CCCCC1)Nc1ccc(F)cc1	x	x	10µM	x	x
c1ccc(N/N=C2\CCCc3ccccc32)nc1	n	n	n	u	n
O=C1c2cc(N3CCOCC3)nc(-c3ccccc3F)c2CN1CC1CC1	x	x	n	x	x
COc1ccc(-n2nc(C3CCN(C(=O)c4ccccc4)CC3)[nH]c2=O)cc1	x	x	n	x	x
N#C/C(=C\c1cc(Br)c(Br)o1)c1nc2ccccc2[nH]1	x	x	11.2µM	x	x
Cc1ccc(C(=O)NC(=S)Nc2ccccc2C(F)(F)F)cc1C	n	n	u	n	n
Cc1cc(C)c(-n2c(SCCS(=O)(=O)c3ccc(F)cc3)n[nH]c2=O)c(C)c1	n	n	n	8.9µM	n
COc1ccc(C(=O)NCC2Cn3cccc3C(=O)N2C)cc1 (configuration not stated)	x	x	n	x	x
O=C(O)CN1C(=O)/C(=C\c2cc(Br)ccc2OCc2ccc(Cl)cc2)SC1=S	u	n	20µM	n	n
O=c1[nH]c(=O)n(Cc2ccccc2Cl)c2c1CN(Cc1ccccc1)CN2	x	x	n	x	x
CC(=O)Nc1cccc(-c2cn3ccc(C)cc3n2)c1	n	u	n	n	n
COc1ccc(-c2cc(-c3cccc(O)c3)cn3cncc23)cc1	x	x	16µM	x	x
CCN1/C(=C/c2ccc3cc(C)ccc3[n+]2CC)Sc2cc(C)c(C)cc21	u	n	50µM	n	n
COc1cc(C(=O)/C=C/c2cccnc2)c([N+](=O)[O-])cc1OC	n	8.9µM	n	n	n
O=C(Nc1cc(S(=O)(=O)N2CCOCC2)ccc1N1CCCC1)c1ccc(Cl)cc1	n	n	25µM	n	n
SMILES	a7 integrin act	uPA generation	12-LOX inh	Nrf2 activator	IL2 activator
Nc1c(C(=O)N/N=C/c2ccc(F)cc2)oc2nc(-c3ccccc3)cc(-c3ccco3)c12	n	n	n	n	230
COc1ccc(-c2noc([C@@H]3CCCN3C(=O)c3ccc(C#N)cc3)n2)cc1OC	x	x	25µM	x	x
Cc1cc(C)c(C)c(SCC(=O)Nc2oc(C)c3c(C)n[nH]c(=O)c23)c1C	n	n	25µM	n	n
COc1ccc2nc(/C(C#N)=C\c3ccco3)[nH]c2c1	x	x	39.8µM	x	x
Cc1ccc(-c2cc(C(=O)Nc3cccc(S(=O)(=O)N(C)C)c3)c3ccccc3n2)o1	n	n	6.31µM	n	n
Cc1ccc(C(=O)COC(=O)C2C3CCC(C3)C2C(=O)OCC(=O)c2ccc(C)c(C)c2)cc1C (configuration not stated)	x	x	n	x	x
Cc1nn2c(c1-c1cccnc1N1CCOCC1)N(CCc1ccccc1)CCC2	x	x	20µM	x	x
CC(NO)C(C)(C)NO (configuration not stated)	n	n	22.4µM!	n	n
O=C(C1=C(O)C(=O)N(c2nncs2)C1c1ccccc1)c1cccs1 (configuration not stated)	x	x	0.56µM	x	x
C[C@]12CC[C@@H]3c4cc(O)c(O)cc4CC[C@H]3[C@@H]1CC[C@@H]2O	x	u	7.94µM	n	n
O=C1N2CCCc3cccc(c32)C12Nc1ccccc1S2 (configuration not stated)	n	n	25.1µM	n	n
CC(=O)c1ccc(NC(=O)C(c2ccccc2)c2ccccc2)cc1	x	x	n	x	x
Cc1ccc2occ(/C=N/NC(=O)c3ccc(Cl)cc3)c(=O)c2c1	n	n	n	n	n
Cc1ccncc1-c1c(C)nn2c1N(C(=O)Cc1ccc(Cl)cc1)CCC2	x	x	n	x	x
CCCOc1ccc(/C(O)=C2/C(=O)C(=O)N(CCOC)C2c2cccnc2)cc1 (configuration not stated)	x	x	n	x	x
CCc1ccc(Sc2cc(C(=O)NCCN3CCOCC3)c3ccccc3n2)cc1	11.2µM	n	n	n	n
